Drawing on PubChem BioAssay (NCATS), this text covers Potency and viability for 18 compounds.

A short description of assay [1]: Quantitative High-Throughput drug screen in 47 multiple myeloma cell lines against the NCATS MIPE library collection: Karpas25_ECACC cell viability assay (AID 1918968; also: potency is read from the fitted curve at half-maximal effect; nearly all actives have a fitted effect of over 35% in size). Put shortly:
(§1)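 Primary qHTS used for cherry-picking: cells at 500/well, library compounds for 48 h (37C, 5% CO2), luminescent ATP assay.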

A short description of assay [2]: Quantitative High-Throughput drug screen in 47 multiple myeloma cell lines against the NCATS MIPE library collection: MOLP8_DSMZ cell viability assay (AID 1918977). Also: nearly all actives have a fitted effect of over 45% in size. Also: potency is read from the fitted curve at half-maximal effect. Put shortly: (§2)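 ATP-based CellTiter-Glo luminescence after 48 h drug exposure (37 °C, 5% CO2) of 500 myeloma cells per well. DMSO-only wells set 100% viability, media-only wells 0%; MIPE 4.0 library added by pin tool.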

Assay [3] is described as follows: Quantitative High-Throughput drug screen in 47 multiple myeloma cell lines against the NCATS MIPE library collection: OCIMY1_PLB cell viability assay (AID 1918979). Also: nearly all actives have a fitted effect of over 35% in size. The procedure, abridged: as §2
Assay [4] can be described thus: Quantitative High-Throughput drug screen in 47 multiple myeloma cell lines against the NCATS MIPE library collection: LP1_DSMZ cell viability assay (AID 1918982). Also: nearly all actives have a fitted effect of over 35% in size. Also: potency is read from the fitted curve at half-maximal effect. The procedure, abridged: as §2
Assay [5] can be described thus: Quantitative High-Throughput drug screen in 47 multiple myeloma cell lines against the NCATS MIPE library collection: KMS28PE_JCRB cell viability assay (AID 1918983). Also: nearly all actives have a fitted effect of over 35% in size. Also: potency is read from the fitted curve at half-maximal effect. The procedure, abridged:
as §2

Assay [6] in a line: Quantitative High-Throughput drug screen in 47 multiple myeloma cell lines against the NCATS MIPE library collection: NCIH929_DSMZ cell viability assay (AID 1918978). Also: nearly all actives have a fitted effect of over 35% in size. Also: potency is read from the fitted curve at half-maximal effect. Put shortly:
as §2

The nature of assay [7]: Quantitative High-Throughput drug screen in 47 multiple myeloma cell lines against the NCATS MIPE library collection: MM1S_ATCC cell viability assay (AID 1918980). Also: nearly all actives have a fitted effect of over 45% in size. Also: potency is read from the fitted curve at half-maximal effect. The procedure, abridged: as §2
The nature of assay [8]: Quantitative High-Throughput drug screen in 47 multiple myeloma cell lines against the NCATS MIPE library collection: L363_DSMZ cell viability assay (AID 1918984). Also: nearly all actives have a fitted effect of over 40% in size. Also: potency is read from the fitted curve at half-maximal effect. The procedure, abridged: as §2
Assay [9] in a line: Quantitative High-Throughput drug screen in 47 multiple myeloma cell lines against the NCATS MIPE library collection: H1112_PLB cell viability assay (AID 1918967; also: nearly all actives have a fitted effect of over 30% in size). Put shortly: as §1
Assay [10] is described as follows: Quantitative High-Throughput drug screen in 47 multiple myeloma cell lines against the NCATS MIPE library collection: KMS12PE_JCRB cell viability assay (AID 1918972). Also: nearly all actives have a fitted effect of over 30% in size. Also: potency is read from the fitted curve at half-maximal effect. Put shortly:
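CellTiter-Glo ATP luminescence gave viability after 48 h compound treatment at 37C of 500 multiple myeloma cells per well. Normalisation used DMSO-only wells as 100% and media-only wells as 0% viability; primary qHTS of approved and investigational drugs.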

The nature of assay [11]: Quantitative High-Throughput drug screen in 47 multiple myeloma cell lines against the NCATS MIPE library collection: KMS20_JCRB cell viability assay (AID 1918973). Also: nearly all actives have a fitted effect of over 45% in size. Also: potency is read from the fitted curve at half-maximal effect. Put shortly:
as §1

Assay [12] in a line: Quantitative High-Throughput drug screen in 47 multiple myeloma cell lines against the NCATS MIPE library collection: MMM1_PLB cell viability assay (AID 1918976). Put shortly:
as §2

The nature of assay [13]: Quantitative High-Throughput drug screen in 47 multiple myeloma cell lines against the NCATS MIPE library collection: KMS34_JCRB cell viability assay (AID 1918985). Also: nearly all actives have a fitted effect of over 40% in size. Also: potency is read from the fitted curve at half-maximal effect. Put shortly:
as §2

Assay [14] in a line: Quantitative High-Throughput drug screen in 47 multiple myeloma cell lines against the NCATS MIPE library collection: KMS27_JCRB cell viability assay (AID 1918970). Also: nearly all actives have a fitted effect of over 30% in size. Also: potency is read from the fitted curve at half-maximal effect. Put shortly:
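KMS27_JCRB myeloma cells, 500 per well, exposed 48 h at 37 C, 5% CO2 to MIPE 4.0 compounds. Viability from ATP by CellTiter-Glo luminescence, normalized to DMSO (100%) and medium-only (0%) wells.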

Assay [15] in a line: Quantitative High-Throughput drug screen in 47 multiple myeloma cell lines against the NCATS MIPE library collection: KMS12BM_JCRB cell viability assay (AID 1918971). Also: nearly all actives have a fitted effect of over 35% in size. Also: potency is read from the fitted curve at half-maximal effect. Put shortly: (§3)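 qHTS of the MIPE 4.0 collection: 500 myeloma cells/well, 48 h drug exposure at 37C in 5% CO2, then CellTiter-Glo for 5 min at room temperature before luminescence reading.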
Assay [16] is described as follows: Quantitative High-Throughput drug screen in 47 multiple myeloma cell lines against the NCATS MIPE library collection: KMS26_JCRB cell viability assay (AID 1918975). Also: nearly all actives have a fitted effect of over 45% in size. Put shortly:
as §3

Assay [17] in a line: Quantitative High-Throughput drug screen in 47 multiple myeloma cell lines against the NCATS MIPE library collection: MM1R_ATCC cell viability assay (AID 1918981). Also: nearly all actives have a fitted effect of over 35% in size. Also: potency is read from the fitted curve at half-maximal effect. The procedure, abridged:
as §2

Assay [18] in a line: Quantitative High-Throughput drug screen in 47 multiple myeloma cell lines against the NCATS MIPE library collection: KMS21BM_JCRB cell viability assay (AID 1918974). Also: potency is read from the fitted curve at half-maximal effect. The note with it: ATP luminescence, 48 h; viability: at 45.8 µM (top of the series) unless noted. The procedure, abridged:
as §1

Records with an inconclusive call do not appear. Active and inactive are the calls of the source. Calls follow the shape of the dose curve; as a rule, active = well fitted curve in the direction sought with a large enough effect; inconclusive = small, poorly fitted or top-dose-only effect, or another doubt; inactive = no such curve, though single readings can be large; an effect the other way counts as inactive or inconclusive.

`C[C@]12CCC(=O)C=C1CC[C@@H]1[C@H]2[C@@H](O)C[C@@]2(C)[C@H]1CC[C@]2(O)C(=O)CO`: in assay [1], the Potency is 5.9 µM (active). Also, the Potency entry in assay [2], in assay [3], in assay [4] and in [5] was “inactive” in each case.

For the compound `OC(CN1CCN(c2cccc(Cl)c2)CC1)C(c1ccccc1)c1ccccc1` (stereo not drawn), the Potency entry in assay [2], in assay [6] and in [8] was “inactive” in each case. Moreover, in assay [7], the Potency was 5.26 µM (active).

For `Cc1nc(-c2ccc(OCC(C)C)c(C#N)c2)sc1C(=O)O`, the Potency result in assay [9], in assay [10], in assay [11], in [6], in assay [3] and in assay [7] was “inactive” each time. In addition, the Potency result in [5] and in [13] was “inactive” each time. Moreover, the values for the Potency in [12] and in [2] were 6.62 µM (active) and 2.96 µM (active), respectively.

As for `COCCCOc1ccnc(CS(=O)c2nc3ccccc3[nH]2)c1C` (stereo not drawn), the Potency entry in assay [9], in assay [14], in [15], in [10], in assay [16] and in assay [6] was “inactive” throughout. The Potency result in assay [3], in assay [17], in assay [5] and in [13] was “inactive” throughout.

Turning to `COc1c2occc2cc2ccc(=O)oc12`, the Potency result in [9], in assay [14], in assay [10], in [16], in assay [17] and in assay [4] was “inactive” each time. In addition, the Potency entry in assay [5], in [8] and in [13] was “inactive” each time. Also, the Potency in assay [15] is 20.9 µM (active); in assay [12], 1.32 µM (active); in assay [6], 5.26 µM (active); in assay [7], 18.7 µM (active).

Take `O=C1NC(=O)C(c2ccccc2[N+](=O)[O-])=C1Nc1ccc(O)c(Cl)c1`: the Potency entry in [9], in [3] and in assay [4] was “inactive” each time. The values for the Potency in assay [1] and in assay [10] were 13.2 µM (active) and 10.5 µM (active), respectively.

Turning to `Cc1ncc([N+](=O)[O-])n1CC(C)O` (stereo not drawn), the Potency in [1] is 11.8 µM (active); in assay [6], 20.9 µM (active); in assay [7] it was 14.8 µM (active). Also, the Potency result in [14], in assay [15], in assay [10], in assay [17], in [4] and in [5] was “inactive” each time.

As to `NNc1nncc2ccccc12`, the Potency result in assay [9], in assay [14], in assay [15], in [10], in assay [11] and in assay [16] was “inactive” each time. In addition, the Potency entry in assay [6], in [3], in assay [7], in [17], in [4] and in assay [5] was “inactive” throughout. Also, the Potency result in [8] and in [13] was “inactive” each time. Also, the Potency in assay [12] is 20.9 µM (active).

For the compound `COCCCN1CCC(NC(=O)c2cc(Cl)c(N)c3c2OCC3)CC1`, the figures for the Potency in [14], in [10] and in assay [8] were 18.7 µM (active), 16.6 µM (active) and 20.9 µM (active), respectively. Further, the Potency result in [5] and in assay [13] was “inactive” each time.

As for `COC(=O)C1=C(C)NC(C)=C(C(=O)OCCCN2CCC(c3ccccc3)(c3ccccc3)CC2)C1c1cccc([N+](=O)[O-])c1` (stereo not drawn), the Potency result in [9], in assay [14], in assay [10], in assay [11], in [2] and in [6] was “inactive” each time. Moreover, the Potency result in [3], in assay [4] and in assay [5] was “inactive” in each case. Further, the Potency in [17] is 20.9 µM (active); in assay [13] it was 3.32 µM (active).

For `CNC[C@@H](O)[C@@H](O)[C@H](O)[C@H](O)CO`, in assay [1], the Potency was 20.9 µM (active). The Potency entry in assay [16], in [2], in assay [6], in assay [3], in assay [4] and in assay [5] was “inactive” each time. In addition, the Potency result in [13] was “inactive”.

Turning to `CC(C)Oc1ccc2c(=O)c(-c3ccccc3)coc2c1`, the Potency entry in assay [9], in assay [14], in assay [6], in assay [17] and in assay [13] was “inactive” each time. The viability (usually a read-out of living cells in per cent, often relative to untreated cells) in assay [18] is 387% (active). Besides, the Potency is 18.7 µM (active) in assay [12], 13.2 µM (active) in [7] and 14.8 µM (active) in assay [5].

Consider `Nc1nc(Cl)nc2c1ncn2[C@H]1C[C@H](O)[C@@H](CO)O1`, for which the Potency in [15] is 0.0833 µM (active); in assay [10], 0.0372 µM (active); in [11], 1.48 µM (active); in assay [18], 0.0935 µM (active); in assay [12], 4.69 µM (active); in [2], 0.0833 µM (active). In addition, the values for the Potency in [6], in assay [7] and in assay [17] were 0.59 µM (active), 0.59 µM (active) and 0.264 µM (active), respectively. Besides, the Potency entry in assay [4] was “inactive”.

For `O=P(O)(O)C(O)(Cn1ccnc1)P(=O)(O)O`, the Potency result in assay [9], in assay [10], in [16], in assay [2], in assay [6] and in assay [3] was “inactive” throughout. The Potency result in assay [17], in assay [4] and in assay [5] was “inactive” throughout.

For `CC(C)c1nc(CN(C)C(=O)N[C@H](C(=O)N[C@@H](Cc2ccccc2)C[C@H](O)[C@H](Cc2ccccc2)NC(=O)OCc2cncs2)C(C)C)cs1`, the Potency entry in [14] and in assay [10] was “inactive” throughout. In addition, the Potency in assay [15] is 4.69 µM (active); in assay [4], 16.6 µM (active); in assay [13], 16.6 µM (active).

For the compound `CC1=C(C)C(=O)C(C(CCCCCC(=O)O)c2ccccc2)=C(C)C1=O` (stereo not drawn), the Potency entry in assay [9], in assay [6] and in assay [5] was “inactive” in each case.

For `CCOC(=O)C(C)Oc1cccc2c(=O)n(CC(=O)Nc3ccc4c(c3)OCCO4)ccc12` (stereo not drawn), the Potency entry in [9], in assay [10], in assay [6], in assay [3] and in assay [13] was “inactive” in each case. In [15], the Potency is 23.5 µM (active).

Regarding `CC(=O)NC[C@H]1CN(c2ccc(N3CCOCC3)c(F)c2)C(=O)O1`, the Potency result in assay [9], in assay [10], in [16], in assay [6], in assay [3] and in [17] was “inactive” throughout. Also, the Potency entry in assay [5] and in [13] was “inactive” each time. In addition, the Potency in [12] was 4.69 µM (active); in assay [2], 7.43 µM (active); in assay [7], 8.33 µM (active).
